Compound activity (PubChem BioAssay)
Most compounds without a hit are left out; they make up all but 2.7% or so of the library.
ALOX12 inh: Primary qHTS assay for inhibitors of human arachidonate 12S-lipoxygenase (ALOX12): Round 2. Potency, µM (series often up to 108 µM), for inactives: top-dose activity change, negative = inhibition, actives largely listed as inhibitors. AID 1671190, 2021. 1.1% of 580,000 active. Polyunsaturated fatty acid lipoxygenase ALOX12 (Homo sapiens), P18054. purified 12hLO, xylenol orange hydroperoxide absorbance; also: potency is read from the fitted curve at half-maximal effect; % is scaled to controls: 0 for no effect and ±100 for the full control effect
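Hydroperoxide product was detected by ferrous iron/xylenol orange as the 573 to 405 nm absorbance ratio. Arachidonic acid at 40 uM (final) was turned over for 30 min at room temperature by 150 nM human 12hLO, pH 7.0 Hepes buffer, after 15 min compound preincubation.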
Nrf2 inh: Nrf2 qHTS screen for inhibitors; A549 ARE-Fluc reporter, luciferase luminescence, 18-24 h; Potency, µM (titrated, usually from 46 µM), inactives show top-dose activity change, negative = inhibition, usual class: inhibitors; 2.1% of 360,000 active; AID 504444, 2011; also: potency is read from the fitted curve at half-maximal effect; % is scaled to controls: 0 for no effect and ±100 for the full control effect; nearly all actives have a fitted effect of over 60% in size
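Reporter: ARE-Fluc in A549. Exposure: 18-24 h, 37 °C, 5% CO2, 5% FBS OPTI-MEM. Readouts: fluorescent cytotoxicity (CellTiter-Fluor), then luminescent Nrf2 signal after BugLite.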
LDHA inh: qHTS assay for inhibitors of human lactate dehydrogenase; AID 1347041, 2019; 0.15% of 480,000 active; purified LDHA, NADH/diaphorase-resazurin fluorescence; hits give low values; activity change, % (values are at about 110 or 230 µM); in the data active = activity change below about -30%; inconclusive = mostly about -25% to -30%;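 also: plate controls were DMSO wells for no effect and wells without enzyme for full effect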
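Resorufin fluorescence (ex540/em590), read at 0 and 20 min after diaphorase/resazurin addition, reports the NADH left after a 5 min room-temperature reaction of 2 nM human LDH5 with 0.06 mM NADH and 0.2 mM pyruvate.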
Nrf2 activator: qHTS of Nrf2 Activators. 0.31% of 410,000 active. AID 624171, 2012. Potency, µM (series often up to 46.1 µM), for inactives: at the top dose activation, hits mostly activators. AREc32 ARE-luciferase reporter (MCF7-derived line), luminescence, 24 h; also: potency is read from the fitted curve at half-maximal effect; % of control where 0% means no effect; nearly all actives have a fitted effect of over 65% in size
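ARE-driven firefly luciferase activity in AREc32 cells measured after a 24 hr compound exposure at 37 deg C, using Steady-Glo reagent and a 30 min room-temperature hold.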
A549 tox-1: Nrf2 qHTS screen for inhibitors: counterscreen for cytotoxicity | A549 ARE-Fluc cells, CellTiter-Fluor viability, 18-24 h | Potency, µM (series often up to 46 µM), for inactives: top-dose activity change, negative = cytotoxicity, hits mostly inhibitors | 0.16% of 390,000 active | AID 504648, 2011; also: potency is read from the fitted curve at half-maximal effect; % is scaled to controls: 0 for no effect and ±100 for the full control effect
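Cytotoxicity counterscreen: CellTiter-Fluor fluorescence was measured in A549 ARE_Fluc cells after 18-24 h of compound exposure in a concentration series. The subsequent BugLite luminescent read reports ARE-luciferase activity.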
IDH1 R132H inh: qHTS for Inhibitors of mutant isocitrate dehydrogenase 1 (IDH1): qHTS; IDH1-R132H enzyme, NADPH consumption, diaphorase/resazurin fluorescence; 0.093% of 390,000 active; Potency, µM (doses to about 76.6 µM), without a hit: at the highest dose activity change, negative = inhibition, hits mostly inhibitors; also: potency is read from the fitted curve at half-maximal effect; % is scaled to controls: 0 for no effect and ±100 for the full control effect; nearly all actives have a fitted effect of over 65% in size
Target sequence (O75874 whole entry R132H, stated change not applied): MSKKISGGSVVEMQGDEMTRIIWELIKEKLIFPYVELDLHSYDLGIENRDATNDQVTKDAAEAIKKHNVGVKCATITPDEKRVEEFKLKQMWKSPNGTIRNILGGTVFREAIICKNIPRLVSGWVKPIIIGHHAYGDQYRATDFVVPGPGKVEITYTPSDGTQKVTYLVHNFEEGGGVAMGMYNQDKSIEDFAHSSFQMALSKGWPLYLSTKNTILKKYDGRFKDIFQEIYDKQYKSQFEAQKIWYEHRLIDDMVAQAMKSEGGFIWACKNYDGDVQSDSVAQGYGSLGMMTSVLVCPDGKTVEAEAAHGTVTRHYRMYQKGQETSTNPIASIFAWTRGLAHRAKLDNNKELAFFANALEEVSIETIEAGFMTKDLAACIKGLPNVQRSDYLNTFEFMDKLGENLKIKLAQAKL
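IDH1-R132H (0.5 ug/mL) preincubated 30 min with compound, then NADPH (0.016 mM) and alpha-KG (2 mM) added; 80 min at RT, pH 7.5. Remaining NADPH coupled via diaphorase/resazurin to fluorescence (540/590 nm); concentration-response curves normalized to no-enzyme control.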
FLuc counter 3: Nrf2 qHTS screen for inhibitors: Purified Fluc Biochemical Counterscreen for Hit Validation | shares compounds with Nrf2 inh | purified firefly luciferase, luminescence inhibition | Potency, µM (titrated, usually from 57.5 µM), for inactives: at the highest dose activity change, negative = inhibition, most hits filed as inhibitors | 4% of 1,400 active | AID 720522, 2013; also: potency is read from the fitted curve at half-maximal effect; % is scaled to controls: 0 for no effect and ±100 for the full control effect; nearly all actives have a fitted effect of over 65% in size
A549 tox-2: Nrf2 qHTS screen for inhibitors: A549 ARE-Fluc Cytotoxicity Counterscreen for Hit Validation. shares compounds with Nrf2 inh. Potency, µM (series often up to 46.1 µM), inactives show at the top dose activity change, negative = cytotoxicity, actives largely listed as inhibitors. A549 ARE-Fluc cells, cytotoxicity counterscreen. 2% of 1,400 active. AID 720523, 2013;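 also: potency is read from the fitted curve at half-maximal effect; cells exposed to compounds for 18 to 24 hours; % is scaled to controls: 0 for no effect and ±100 for the full control effect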
Nrf2 ARE inh: Nrf2 qHTS screen for inhibitors: Nrf2 A549 ARE-Fluc Confirmation Assay for Hit Validation. shares compounds with Nrf2 inh. A549 ARE-firefly luciferase reporter, luminescence. Potency, µM (doses to about 46.1 µM), without a hit: at the highest dose activity change, negative = inhibition, actives largely listed as inhibitors. 74% of 1,400 active; also: potency is read from the fitted curve at half-maximal effect; % is scaled to controls: 0 for no effect and ±100 for the full control effect; nearly all actives have a fitted effect of over 65% in size
The depositor's hits bear a star; i = inactive; u = inconclusive; x = no result given; [ ] = remark or other dose. Unless noted, calls follow the shape of the dose curve; as a rule, active = well fitted curve in the direction sought with a large enough effect; inconclusive = small, poorly fitted or top-dose-only effect, or another doubt; inactive = no such curve, though single readings can be large; an effect the other way counts as inactive or inconclusive.

SMILES | ALOX12 inh | Nrf2 inh | LDHA inh | Nrf2 activator | A549 tox-1 | IDH1 R132H inh | FLuc counter 3 | A549 tox-2 | Nrf2 ARE inh
CC(=O)N(C(C)=O)N1C(=O)C2C3c4ccccc4C(c4ccccc43)C2C1=O (centres undefined) | -2% | 9.2µM* | -2 | -1% | u | 10% | -27% | u | 15µM*
CCCCCc1ccc(OCCCC[n+]2cccc(C)c2)c(CCCCC)c1 | u | u | 1 | -3% | u | 10% | x | x | x
Cc1[nH]c2ccccc2c1C(=O)C(=O)N(C)Cc1ccccc1 | -47% | x | -6 | x | x | x | x | x | x
O=C1c2[nH]nc(-c3ccccc3O)c2C(c2cccc(O)c2)N1Cc1ccco1 (centres undefined) | i | -13% | -2 | 9% | -9% | 5% | x | x | x
CCc1ccc(NC(=O)CSC2=C(C#N)C(c3ccco3)C3=C(CCCC3=O)N2)cc1 (centres undefined) | 40% | -10% | 3 | u | -1% | 4% | x | x | x
COc1ccc(CCNC(=O)c2ccc(CS(=O)(=O)c3ccc(C)cc3)o2)cc1OC | u | 21µM* | 0 | -1% | 8% | 4% | x | x | x
Cc1ccc(-c2csc(NC(=O)c3cccc([N+](=O)[O-])c3)n2)cc1 | -19% | u | -7 | -1% | -5% | 3% | 2% | -12% | 1.5µM*
Clc1ccc(/C=C/c2ccncc2)cc1Cl | x | x | -15 | x | x | x | 0% | -39% | u
C=CCN(c1ccccc1)S(=O)(=O)c1cccc(C(=O)Nc2nc3ccccc3[nH]2)c1 | 10% | 2.9µM* | -4 | 5% | u | 4% | -16% | 0% | 5.8µM*
CCc1ccccc1Nc1nc(N)c(C(=O)c2ccc(C)cc2)s1 | u | x | 5 | x | x | x | x | x | x
Cc1cc(C)nc(Nc2n[nH]c(C)n2)n1 | 1% | 5.8µM* | 1 | 0% | 2% | -9% | -2% | 2% | -2%
CCCNc1nc2c(c(=O)n(C)c(=O)n2C)n1Cc1cccc(C)c1 | -32% | 6.5µM* | -1 | 2% | -9% | -5% | 0% | 2% | 10µM*
CC(C)NC(=O)c1cc(-c2ccco2)nc2ccccc12 | u | x | -5 | x | x | x | x | x | x
Cn1c(=O)c2c(-c3ccccc3)n3c(c2n(C)c1=O)C(c1ccc(O)cc1)OCC3(C)C (centres undefined) | u | x | -9 | x | x | x | x | x | x
Cc1cccc(Cn2c(SCc3ccc(C(=O)NC4CCCC4)cc3)nc3ccncc32)c1 | -14% | 21µM* | -5 | 1% | -6% | -5% | x | x | x
COc1ccc(C2C3=C(CC(C)(C)CC3=O)OC3=C2C(=O)CC(C)(C)C3)c(OC)c1 | -14% | x | 1 | x | x | x | x | x | x
CN1C(=O)C2C3c4ccccc4C(c4ccccc43)[C@@H]2C1=O (some centres undefined) | -11% | 1% | -4 | 0% | -2% | -8% | x | x | x
Cc1nc2ccc(NS(=O)(=O)c3ccccc3F)cc2s1 | 3% | u | -1 | 1% | 0% | -5% | x | x | x
S=C(NCCC(c1ccccc1)c1ccccc1)Nc1ccc(Cl)c(Cl)c1 | u | x | -7 | x | x | x | x | x | x
CCN1/C(=C/C=C/c2sc3ccccc3[n+]2CC)Sc2ccccc21 | -39%[12.5 µM] | 1.3µM* | -8 | -1% | -5% | u | u | 12µM* | 2.6µM*
CC(C)CC[n+]1ccccc1/C=C/c1ccc(N(C)C)cc1 | -19% | 7.3µM* | -9 | 3% | u | -11% | 2% | u | 5.8µM*
COc1ccc(C(=O)Nc2ccc(N3CCN(c4ccccc4)CC3)c(C(=O)O)c2)cc1 | -25% | x | 0 | 1% | -9% | 16% | x | x | x
Cn1c(-c2ccccc2)ccc1-c1ccccc1 | -3% | x | 0 | x | x | x | x | x | x
C[n+]1ccccc1/C=C/c1c(F)cccc1F | u | 2.6µM* | -16 | -1% | u | -13% | 1% | -30% | 2.1µM*
Cc1nc2c(-c3ccccc3)c(C)[nH]n2c(=O)c1Cc1ccccc1 | -10% | u | -5 | -1% | -18% | 0% | x | x | x
SMILES | ALOX12 inh | Nrf2 inh | LDHA inh | Nrf2 activator | A549 tox-1 | IDH1 R132H inh | FLuc counter 3 | A549 tox-2 | Nrf2 ARE inh
CC(=O)N1c2ccc(S(=O)(=O)N3CCC(C(=O)N4CCN(c5ccc(Cl)cc5)CC4)CC3)cc2CC1C (centres undefined) | -18% | 5.2µM* | -17 | 0% | -10% | -9% | 1% | -10% | x
CC(C)c1ccc(NC(=O)c2cc3c(s2)CCC3)cc1 | u | x | 7 | x | x | x | x | x | x
CCOC(=O)C1CCCN(S(=O)(=O)c2ccc(S(=O)(=O)N3CCCC3)cc2)C1 (centres undefined) | 0% | 8.2µM* | -2 | -1% | -15% | 13% | 3% | -3% | u
Cn1nc(C(C)(C)C)cc1C(=O)NCc1ccc2c(c1)OCO2 | -9% | 1.8µM* | -3 | -1% | -18% | -9% | 4% | -16% | 3.7µM*
Cc1ccc(CCNc2ncnc3onc(C)c23)cc1 | -25% | 9.2µM* | -1 | 5% | -1% | 0% | u | 0% | 5.8µM*
Cc1c[nH]cc1C(=O)OCC#Cc1ccccc1 | 29% | x | u | x | x | x | x | x | x
Cc1ccc(Cn2c(SCc3ccc(C(=O)N4CCCCC4)cc3)nc3ccncc32)cc1 | -4% | u | -6 | 0% | -16% | -10% | x | x | x
CC(=O)c1cccc(NS(=O)(=O)c2cc(-c3onc(C)c3C)ccc2C)c1 | u | 8.2µM* | -8 | 5% | -16% | -24% | 3% | -13% | 5.8µM*
CC(C)(C)c1ccc(-n2ncc3c2CCCC3NC(=O)c2ccncc2)cc1 (centres undefined) | 142% | 2.6µM* | -4 | 0% | -12% | 6% | u | -6% | 8.2µM*
Cc1cc(NC(=O)c2cc(Cl)ccc2Cl)ccc1-c1cc2ccccc2oc1=O | -17% | u | -14 | -1% | -5% | 0% | -4% | 3% | 5%
